# Measurements taken from article PMC5540273 (PLoS ONE, 2017).
# Experiments:
# Conditions in all cases: concentration: 1 μM, replicates: in singlicate; n = 1
# MRCKA = system: MRCKA
# MRCKB = system: T1, MRCKB
# T1 construct: gene CDC42BPB
# MST1R = system: MST1R
# MST1 = system: T2, MST1
# T2 construct: gene STK4
# MST2 = system: T3, MST2
# T3 construct: gene STK3
# MST3 = system: T4, MST3
# T4 construct: gene STK24
# MST4 = system: MST4
# MTOR = system: MTOR
# MUSK = system: MUSK
# MYLK2 = system: MYLK2
# MYLK4 = system: MYLK4
# MYLK = system: MYLK
# MYO3A = system: MYO3A
# MYO3B = system: MYO3B
# NDR1 = system: T5, NDR1
# T5 construct: gene STK38
# NDR2 = system: NDR2
# NEK10 = system: NEK10
# NEK11 = system: NEK11
# NEK1 = system: NEK1
# NEK2 = system: NEK2
# 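Note: KINOMEscan kinase panel screen.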
SMILES,%Inh (MRCKA) [%],%Inh (MRCKB) [%],%Inh (MST1R) [%],%Inh (MST1) [%],%Inh (MST2) [%],%Inh (MST3) [%],%Inh (MST4) [%],%Inh (MTOR) [%],%Inh (MUSK) [%],%Inh (MYLK2) [%],%Inh (MYLK4) [%],%Inh (MYLK) [%],%Inh (MYO3A) [%],%Inh (MYO3B) [%],%Inh (NDR1) [%],%Inh (NDR2) [%],%Inh (NEK10) [%],%Inh (NEK11) [%],%Inh (NEK1) [%],%Inh (NEK2) [%]
COc1ccc(Nc2nccc(N3CCC(NC(=O)c4cccc(NC(C)=O)c4)C3)n2)cc1 (stereo not drawn) [GSK1379732],0,0,34,0,10,13,0,8,0,8,6,29,37,0,15,10,24,48,6,6
CNc1nccc(-c2c(-c3ccc(F)cc3)ncn2C2CCN(C)CC2)n1 [SB-222903],0,5,0,0,0,0,0,18,0,0,0,0,0,19,33,17,0,0,0,0
Cn1ccc2ncnc(Oc3ccc(NC(=O)Nc4cccnc4)c(Cl)c3)c21,0,0,15,12,0,10,0,0,7,0,0,0,0,1,0,14,0,0,0,0
Cc1ccc(O)cc1Nc1cc(C(F)(F)F)nc2ccc(-c3ccncc3)cc12 [GW630823],0,0,19,0,44,18,0,0,0,4,0,6,6,0,0,6,0,0,0,2
FC(F)(F)c1ccc(-c2nn3ncccc3c2-c2ccnc(Nc3cccc(C(F)(F)F)c3)n2)cc1 [GW828205],31,17,0,0,21,0,0,0,0,0,1,40,0,0,19,0,0,0,0,0
Clc1cc(Nc2ncnc3cc[nH]c23)ccc1OCc1ccccn1,0,8,37,12,48,28,0,0,13,11,9,17,24,20,14,0,0,0,5,0
Nc1nc(-c2ccccn2)c(-c2ccnc3ccccc23)s1 [GW548057],8,0,50,0,0,16,0,31,0,9,16,10,51,0,31,52,11,36,2,0
Oc1ccc2ncnc(Nc3ccc(OCc4ccccc4)cc3)c2c1 [GI262866],12,0,13,59,0,0,0,11,17,0,3,0,0,0,0,0,0,0,0,0
COc1cc2c(Nc3cccc(NC(=O)c4ccccc4)c3)ncnc2cc1OCCCN1CCOCC1 [GSK223810],15,4,0,4,0,10,0,6,1,0,2,2,0,0,0,0,0,0,1,2
CC(C)(C)OC(=O)NC1CCCN(c2cc(-c3ccc4c(N)n[nH]c4c3)nc(N)n2)C1 (stereo not drawn) [GSK2286096],9,0,31,0,0,6,0,8,0,24,0,0,0,0,21,0,0,0,0,7
Cc1ccc(C)c(NC(=O)NCCNc2ccnc(Nc3ccc(F)cc3)n2)c1 [GSK1379878],12,0,7,0,0,0,0,2,0,0,0,8,0,0,0,16,11,17,0,0
O=C(c1ccc(-c2cc(-c3c[nH]nc3-c3ccccn3)ccn2)cc1)N1CCCC1 [GW792479],24,0,0,0,0,11,0,14,9,0,4,31,9,16,21,3,18,0,0,3
